In PubChem BioAssay (NCATS):
Results filed as inconclusive are left out. Where a call stands in place of a potency, no number is given. Active and inactive are the calls of the source. Calls follow the shape of the dose curve; as a rule, active = well fitted inhibition curve with a large enough effect; inconclusive = small, poorly fitted or top-dose-only effect; inactive = flat fitted curve, though single readings scatter.

System: CP201
Test: qHTS profiling for inhibitors of Plasmodium falciparum proliferation (AID 504749); also: nearly all actives have a fitted effect of over 60% in size
Conditions: P. falciparum in erythrocytes, SYBR Green DNA, 72 h; series mostly up to 28.7 µM
Outline: (§1)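 Infected RBCs, 0.3% parasitemia/2.5% Hct final; cpd 72 h, 37 C, 5% CO2; lysis buffer with saponin/triton/SYBR Green I, o/n RT dark; FI 485/535; norm. to artemisinin (0.29 uM) and DMSO.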
Potency is read from the fitted curve at half-maximal effect.

Structure (SMILES) | Potency
C[C@@H](NCCCc1cccc(C(F)(F)F)c1)c1cccc2ccccc12 | 15.1 µM (active)
COc1cc(NCc2ccc3nc(N)nc(N)c3c2C)cc(OC)c1OC | 4.78 µM (active)
NC(N)=NC(N)=NCCc1ccccc1 | inactive
N[C@@H](Cc1ccc(O)c(O)c1)C(=O)O | inactive
OC(Cn1cncn1)(Cn1cncn1)c1ccc(F)cc1F | inactive
CCOC(=O)c1ccc(C#Cc2ccc3c(c2)C(C)(C)CCS3)nc1 | inactive
O=c1cc(O)c(Cl)c[nH]1 | inactive
CCn1cc(C(=O)O)c(=O)c2cc(F)c(N3CCN(C)CC3)cc21 | inactive
CC(C)NCC(O)c1ccc(NS(C)(=O)=O)cc1 (stereo unspecified) | inactive
Cc1cccc(N(C)C(=S)Oc2ccc3ccccc3c2)c1 | inactive
CC(=O)Oc1ccccc1C(=O)Nc1ncc([N+](=O)[O-])s1 | inactive
CC[C@H](C)C(=O)O[C@H]1C[C@@H](C)C=C2C=C[C@H](C)[C@H](CC[C@@H]3C[C@@H](O)CC(=O)O3)[C@H]21 | inactive
CC(C)OC(=O)C(C(=O)OC(C)C)=C1SC=CS1 | inactive
O=S(=O)(O)CCS | inactive
Cc1nnc(NS(=O)(=O)c2ccc(N)cc2)s1 | inactive
CNC1CCCN(c2c(F)cc3c(=O)c(C(=O)O)cn(C4CC4)c3c2OC)C1 (stereo unspecified) | inactive
S=P(N1CC1)(N1CC1)N1CC1 | inactive
N=C(N)c1ccc(OCCCCCOc2ccc(C(=N)N)cc2)cc1 | 1.69 µM (active)
CCCc1nc(C)c2c(=O)[nH]c(-c3cc(S(=O)(=O)N4CCN(CC)CC4)ccc3OCC)nn12 | inactive
CC1=CC(=O)c2ccccc2C1=O | inactive
Nc1[nH]c(=O)ncc1F | inactive
Nc1nc(N)c2nc(CNc3ccc(C(=O)NC(CCC(=O)O)C(=O)O)cc3)cnc2n1 (stereo unspecified) | inactive
COC(=O)Nc1nc2ccc(C(=O)c3ccccc3)cc2[nH]1 | inactive
Nc1nc(N)nc(-c2cc(Cl)ccc2Cl)n1 | inactive
CC(C)(Sc1cc(C(C)(C)C)c(O)c(C(C)(C)C)c1)Sc1cc(C(C)(C)C)c(O)c(C(C)(C)C)c1 | inactive
COc1ccc(-c2ccc3cc(C(=O)O)ccc3c2)cc1C12CC3CC(CC(C3)C1)C2 | inactive
NCCCC(O)(P(=O)(O)O)P(=O)(O)O | inactive
COC(=O)Nc1nc2ccc(Sc3ccccc3)cc2[nH]1 | inactive

System: CP203
Test: as above
Conditions: P. falciparum in erythrocytes, SYBR Green DNA, 72 h; series mostly up to 28.7 µM
Outline: as §1

Structure (SMILES) | Potency
C[C@@H](NCCCc1cccc(C(F)(F)F)c1)c1cccc2ccccc12 | 10.7 µM (active)
COc1cc(NCc2ccc3nc(N)nc(N)c3c2C)cc(OC)c1OC | 4.78 µM (active)
NC(N)=NC(N)=NCCc1ccccc1 | inactive
N[C@@H](Cc1ccc(O)c(O)c1)C(=O)O | inactive
CNNCc1ccc(C(=O)NC(C)C)cc1 | inactive
OC(Cn1cncn1)(Cn1cncn1)c1ccc(F)cc1F | inactive
CCOC(=O)c1ccc(C#Cc2ccc3c(c2)C(C)(C)CCS3)nc1 | inactive
O=c1cc(O)c(Cl)c[nH]1 | inactive
CC(C)NCC(O)c1ccc(NS(C)(=O)=O)cc1 (stereo unspecified) | inactive
Cc1cccc(N(C)C(=S)Oc2ccc3ccccc3c2)c1 | inactive
CC(=O)Oc1ccccc1C(=O)Nc1ncc([N+](=O)[O-])s1 | inactive
CC[C@H](C)C(=O)O[C@H]1C[C@@H](C)C=C2C=C[C@H](C)[C@H](CC[C@@H]3C[C@@H](O)CC(=O)O3)[C@H]21 | inactive
CC(C)OC(=O)C(C(=O)OC(C)C)=C1SC=CS1 | inactive
O=S(=O)(O)CCS | inactive
Cc1nnc(NS(=O)(=O)c2ccc(N)cc2)s1 | inactive
CNC1CCCN(c2c(F)cc3c(=O)c(C(=O)O)cn(C4CC4)c3c2OC)C1 (stereo unspecified) | inactive
S=P(N1CC1)(N1CC1)N1CC1 | inactive
O=c1oc2c(O)c(O)cc3c(=O)oc4c(O)c(O)cc1c4c23 | inactive
N=C(N)c1ccc(OCCCCCOc2ccc(C(=N)N)cc2)cc1 | 0.953 µM (active)
CCCc1nc(C)c2c(=O)[nH]c(-c3cc(S(=O)(=O)N4CCN(CC)CC4)ccc3OCC)nn12 | inactive
COc1cc([C@@H]2c3cc4c(cc3[C@H](O)[C@H]3COC(=O)[C@H]23)OCO4)cc(OC)c1OC | 12 µM (active)
CC1=CC(=O)c2ccccc2C1=O | inactive
Nc1[nH]c(=O)ncc1F | inactive
Nc1nc(N)c2nc(CNc3ccc(C(=O)NC(CCC(=O)O)C(=O)O)cc3)cnc2n1 (stereo unspecified) | inactive
Nc1nc(N)nc(-c2cc(Cl)ccc2Cl)n1 | inactive
CC(C)(Sc1cc(C(C)(C)C)c(O)c(C(C)(C)C)c1)Sc1cc(C(C)(C)C)c(O)c(C(C)(C)C)c1 | inactive
COc1ccc(-c2ccc3cc(C(=O)O)ccc3c2)cc1C12CC3CC(CC(C3)C1)C2 | inactive
NCCCC(O)(P(=O)(O)O)P(=O)(O)O | inactive
COC(=O)Nc1nc2ccc(Sc3ccccc3)cc2[nH]1 | inactive
CCc1cc(C(N)=S)ccn1 | inactive

System: CP211
Test: as above
Conditions: P. falciparum in erythrocytes, SYBR Green DNA, 72 h; series mostly up to 28.7 µM
Outline: as §1

Structure (SMILES) | Potency
C[C@@H](NCCCc1cccc(C(F)(F)F)c1)c1cccc2ccccc12 | 13.5 µM (active)
NC(N)=NC(N)=NCCc1ccccc1 | inactive
N[C@@H](Cc1ccc(O)c(O)c1)C(=O)O | inactive
CNNCc1ccc(C(=O)NC(C)C)cc1 | inactive
OC(Cn1cncn1)(Cn1cncn1)c1ccc(F)cc1F | inactive
O=c1cc(O)c(Cl)c[nH]1 | inactive
CC(C)NCC(O)c1ccc(NS(C)(=O)=O)cc1 (stereo unspecified) | inactive
Cc1cccc(N(C)C(=S)Oc2ccc3ccccc3c2)c1 | inactive
CC(=O)Oc1ccccc1C(=O)Nc1ncc([N+](=O)[O-])s1 | inactive
CC[C@H](C)C(=O)O[C@H]1C[C@@H](C)C=C2C=C[C@H](C)[C@H](CC[C@@H]3C[C@@H](O)CC(=O)O3)[C@H]21 | inactive
CC(C)OC(=O)C(C(=O)OC(C)C)=C1SC=CS1 | inactive
O=S(=O)(O)CCS | inactive
Cc1nnc(NS(=O)(=O)c2ccc(N)cc2)s1 | inactive
CNC1CCCN(c2c(F)cc3c(=O)c(C(=O)O)cn(C4CC4)c3c2OC)C1 (stereo unspecified) | inactive
S=P(N1CC1)(N1CC1)N1CC1 | inactive
COc1cc2c(Nc3ccc(Br)cc3F)ncnc2cc1OCC1CCN(C)CC1 | inactive
N=C(N)c1ccc(OCCCCCOc2ccc(C(=N)N)cc2)cc1 | 0.849 µM (active)
CCCc1nc(C)c2c(=O)[nH]c(-c3cc(S(=O)(=O)N4CCN(CC)CC4)ccc3OCC)nn12 | inactive
CC1=CC(=O)c2ccccc2C1=O | inactive
Nc1[nH]c(=O)ncc1F | inactive
Nc1nc(N)c2nc(CNc3ccc(C(=O)NC(CCC(=O)O)C(=O)O)cc3)cnc2n1 (stereo unspecified) | inactive
COC(=O)Nc1nc2ccc(C(=O)c3ccccc3)cc2[nH]1 | inactive
Nc1nc(N)nc(-c2cc(Cl)ccc2Cl)n1 | inactive
CC(C)(Sc1cc(C(C)(C)C)c(O)c(C(C)(C)C)c1)Sc1cc(C(C)(C)C)c(O)c(C(C)(C)C)c1 | inactive
COc1ccc(-c2ccc3cc(C(=O)O)ccc3c2)cc1C12CC3CC(CC(C3)C1)C2 | inactive
NCCCC(O)(P(=O)(O)O)P(=O)(O)O | inactive
COC(=O)Nc1nc2ccc(Sc3ccccc3)cc2[nH]1 | inactive
CCc1cc(C(N)=S)ccn1 | inactive
